# High-throughput results (PubChem)
# An excerpt weighted towards active compounds, which were near 7.9% of everything screened.
# Lassa entry inh – qHTS for Inhibitors of binding or entry into cells for Lassa Virus | Lassa virus pseudotype entry inhibition, cell reporter | Potency, µM (series often up to 37.9 µM), for the others: at the top dose activity change, negative = inhibition, hits mostly inhibitors | hit rate 1.2% among 300,000 | AID 540256, 2011; calls by dose curve; tested in HEK293 cells; also: potency is read from the fitted curve at half-maximal effect; nearly all actives have a fitted effect of over 50% in size
# FMDV antiviral – High Throughput Screening for Foot and Mouth Disease Virus Antivirals; FMDV antiviral cell-based qHTS; AID 1159524, 2015; Potency, µM (top dose mostly 57.9 µM), for inactives: top-dose activity change, negative = inhibition, hits mostly inhibitors; hit rate 1.2% among 410,000; calls by dose curve; tested in HEK293T cells; also: read-out not given here; potency is read from the fitted curve at half-maximal effect; nearly all actives have a fitted effect of over 45% in size
# MARV entry inh – qHTS for inhibitors of binding or entry into cells for Marburg Virus | Marburg virus pseudotyped entry inhibition, cell reporter | Potency, µM (top dose mostly 37.8 µM), for the others: at the top dose activity change, negative = inhibition, hits mostly inhibitors | hit rate 1.8% among 300,000; calls by dose curve; tested in HEK293 cells; also: potency is read from the fitted curve at half-maximal effect
# HCMV antiviral – qHTS Assay for inhibitors of the human cytomegalovirus (HCMV) | HFF cells, HCMV-luciferase reporter, 72 h; active compounds read low | activity change, negative = inhibition, % at 57.5 µM | hit rate 4.5% among 410,000; in the data active = activity change below about -60%; inconclusive = no clear call, values can overlap the other calls; inactive = above about -39%
#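 Steps: HFFs plated, 16 h 37C; compounds added; HCMV-luciferase added to MOI 1 PFU/cell; 72 h 37C; OneGlo reagent, 5 min room temperature; luminescence read, normalized to controls.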
# HCV inhibitor – qHTS Assay for Inhibitors of Hepatitis C Virus (HCV). Potency, µM (highest dose often 41.8 µM), for the others: at the top dose activity change, negative = inhibition, most hits filed as inhibitors. hit rate 3.4% among 340,000. Huh7.5.1 HCVcc-Cre infection, luciferase reporter, 44 h. AID 651820, 2012; active = well fitted inhibition curve with a large enough effect; inconclusive = small, poorly fitted or top-dose-only effect, or another doubt; inactive = no such curve, though single readings can be large or run the other way; also: potency is read from the fitted curve at half-maximal effect
#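 Antiviral activity was scored by luciferase reporter output from cells infected with HCVcc-Cre (~0.5 moi) in presence of compound, 44 h infection period, cells seeded 1,000/well 4 h prior.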
# An asterisk follows results filed as active; ? = inconclusive; / = not tested or not shown; + = active, no number; [ ] = remark or other dose. % is scaled to controls: 0 for no effect and ±100 for the full control effect.
SMILES,Lassa entry inh,FMDV antiviral,MARV entry inh,HCMV antiviral,HCV inhibitor
CC1CCN(c2nc3ccc(C(=O)NCc4ccccc4Cl)cc3s2)CC1,?,-3.3%,?,18.4,/
CC(C)[C@H](NC(=O)[C@H]1N2C(=O)c3ccccc3C2SC1(C)C)C(=O)NCc1ccco1 (some centres undefined),/,3.1%,/,+,2.4%
CC(Sc1nnc2c(n1)[nH]c1ccccc12)C(=O)N(C)C1CCCCC1 (centres undefined),?,?,?,-84.7*,6.31µM*
Cc1ccc(S(=O)(=O)N2[C@@H](c3cccc(Cl)c3)C(C(=O)OC(C)(C)C)=CC[C@H]2c2cccc(Cl)c2)cc1,/,?,/,5.3,/
C=CCn1cccc(C(=O)Nc2ccc(Cl)cc2)c1=O,/,9.8%,/,12.6,11.2µM*
COc1cccc(CNn2c(-c3cccc(C)c3)nc3ccccc3c2=O)c1,18.3µM*,/,?,-72.8*,?
COc1ccccc1OCC(=O)OCC(=O)NCCN1C(=O)CSC1=O,3.6%,22.8%,?,-3.6,20.7%
Cc1nc(N)sc1-c1csc(Nc2ccccn2)n1,?,-25.0%,?,9.1,-24.0%
O=C1Nc2cccnc2N(C(=O)CCl)c2ccccc21,?,?,?,?,15.8µM*
O=C(NCC(c1ccco1)N1CCc2ccccc2C1)C(=O)Nc1cc(F)ccc1F (centres undefined),-7.0%,-5.4%,-18.2%,10.4,-13.3%
COc1ccc(NC(=O)c2cc(-c3ccco3)on2)cc1OC,17.2%,-1.9%,14.5%[46.1 µM],-3.4,11.2µM*
CCC[C@H]1[C@@H](NC(=O)Nc2cc(Cl)cc(Cl)c2)CC[C@@]23CCCN2C(=O)CCC[C@@H]13,/,/,/,-26.7,/
Cc1sc2c3ccsc3ccc2[n+]1C,-10.4%,-7.6%,11.1%[46.1 µM],-18.5,-3.2%
Cc1ccc(-n2nnnc2SCC(=O)Nc2ccc(N3CCN(C)CC3)cc2)c(C)c1,/,-21.1%,/,-98.8*,-16.1%
CCN(CC)S(=O)(=O)c1ccc(N2CCCCC2)c(C(=O)Nc2ccccc2N2CCOCC2)c1,10.3µM*,-8.4%,5.62µM*,?,5.62µM*
COc1ccccc1/C=C/C=N/NC(=O)Cc1cccs1,0.116µM*,45.6%,?,21.3,?
O=C(Nc1ccc(F)c(F)c1)c1ccc(-n2cncn2)c([N+](=O)[O-])c1,/,-14.5%,/,-18.3,22.4µM*
CCc1cc(C(=O)OCC(=O)NCCc2ccccc2)sc1C,/,-13.9%,/,-85.4*,/
CCNS(=O)(=O)c1ccc(OC)c(C(=O)NC2CCCCC2)c1,0.9%[46.1 µM],-0.4%,-1.2%[46.1 µM],/,-23.7%
COc1cc(CN2CCC(C(=O)NC(c3ccc(F)cc3)c3ccc4ccccc4n3)CC2)cc(OC)c1 (centres undefined),/,35.5µM*,/,-39.7,/
CCSC1=NC2(CCN(C(=O)NC3CCCCC3)CC2)N=C1c1ccc(C)c(C)c1,?,-15.7%,/,-6.8,/
CN1CCN(c2nc(NCc3ccco3)nc(N)c2[N+](=O)[O-])CC1,9.6%,1.4%,1.0%[46.1 µM],6.4,22.5%
COc1ccc(C(=O)c2[nH]c(N)c(C(=O)NCCc3c[nH]c4ccccc34)c2-c2ccc(OC)c(OC)c2)cc1,/,-27.0%,/,89.6,/
CCOC(=O)c1c(C)[nH]c(C(=O)OCc2nc3ccsc3c(=O)[nH]2)c1C,/,23.0%,/,7.9,/
COc1cccc(CNC(=O)CCc2c(C)nn(-c3ccc(N4CCCC4)nn3)c2C)c1,-0.5%[46.1 µM],-12.4%,/,?,/
SMILES,Lassa entry inh,FMDV antiviral,MARV entry inh,HCMV antiviral,HCV inhibitor
CCC[C@H]1[C@@H](NS(=O)(=O)c2ccc(C(F)(F)F)cc2)CC[C@@]23CCCN2C(=O)CCC[C@@H]13,/,/,/,-12.8,/
CCC(C)c1ccccc1N1CC(C(=O)Nc2ccc(S(=O)(=O)N3CCOCC3)cc2)CC1=O (centres undefined),3.9%[46.1 µM],-9.9%,-7.7%,-31.5,11.6%
O=C(/C=C/c1ccc(O)cc1)c1ccccc1O,/,-31.5%,/,/,/
CN(Cc1ccccc1)C(=O)COC(=O)c1cc(=O)[nH]c2ccccc12,4.3%,25.2%,7.7%,5.4,18.5%
CN(CC(=O)Nc1ccccc1Cl)C(=O)c1cccc(S(=O)(=O)N2CCN(Cc3ccccc3)CC2)c1,?,?,?,-79.8*,?
COc1ccc(C(=O)Nc2oc(-c3ccccc3)c(-c3ccccc3)c2C#N)cc1,?,-17.7%,?,?,10µM*
CC(Sc1nc(N(C)C)nc(N2CCOCC2)n1)C(=O)Nc1ccccc1 (centres undefined),-17.5%,-26.0%,-29.3%,-4.4,?
Cc1ccc(NC(=O)Cn2c(=O)n(CCc3ccccc3)c(=O)c3sc4ccccc4c32)cc1C,15.0%[46.1 µM],9.5%,?,15.2,/
Cc1nc2nc(C)c(NS(=O)(=O)c3ccc(F)cc3)c(=O)n2[nH]1,-2.8%[46.1 µM],-10.9%,19.8%[46.1 µM],10.7,/
O=C(CCl)Nc1cccc(S(=O)(=O)NC2=NCCC2)c1,/,-24.9%,/,-100.0*,12.6µM*
Fc1ccccc1-c1nnc2n1N=C(c1ccc(OC(F)F)c(OCC3CC3)c1)CS2,/,-4.0%,/,23.7,/
COc1cccc(-c2c(-c3cc(OC)cc(OC)c3)n(C)c3ccc(-c4ccc5[nH]ccc5c4)cc23)c1,/,18.6%,-5.7%,-35.2,?
CC(C)c1ccc2[nH]c3c(c2c1)CCC/C3=N\NC(=O)c1ccncc1,?,?,?,-16.2,0.355µM*
COc1ccc(OC)c(CNc2nc3ccccc3n2CCN2CCCCC2)c1,-10.6%,-10.1%,?,-29.6,11.2µM*
COc1cccc(CN2CCOc3ccc(C(O)c4cccnc4)cc3C2)c1 (centres undefined),/,-10.3%,/,/,/
O=C(N/N=C\c1cccc(OC(=O)c2ccco2)c1)c1ccc2c(c1)OCO2,14.6µM*,?,?,15.8,4.4%
COc1cc(CNC2CCCC2)cc(Cl)c1OCc1ccc(F)cc1,?,-26.9%,?,33.7,1.26µM*
CC(C)CN(CC(C)C)S(=O)(=O)c1ccc(C(=O)Nc2sc3c(c2C(N)=O)CCN(C(C)C)C3)cc1,?,0.0%,/,-81.9*,/
COc1ccc(NC(=O)CCn2c(=S)[nH]c3ccccc3c2=O)cc1,-22.0%[46.1 µM],-5.7%,?,-61.0*,-9.3%
CC(C(=O)NC(C)(C)C)n1c(-c2ccc3c(c2)OCO3)nc2ccccc21 (centres undefined),/,32.7%,/,15.5,/
COc1ccc(NC(=O)c2cc3c(s2)CCC(C)C3)cc1S(=O)(=O)N1CCOCC1 (centres undefined),23.1µM*,28.2µM*,?,-100.0*,?
CCC(CC)C(=O)Nc1ccc([N+](=O)[O-])cn1,0.1%[46.1 µM],-18.0%,8.2%[46.1 µM],-83.9*,0.8%
CC(C)N(C(=O)[C@H]1C[C@H](CC(=O)NCCCN(C)C)C(=O)N2CCc3c([nH]c4cc(CCC(=O)N(C)C)ccc34)[C@]12C)C(C)C,/,-5.4%,/,-14.3,0.316µM*
CC(C)C(=O)Nc1ccc(C(=O)N/N=C/c2cc(Br)cc(Br)c2O)cc1,?,-13.3%,?,-78.2*,?
Cc1ccc2nc(Cl)c3cc(C(=O)N4CCCCC4)sc3c2c1,5.6%[46.1 µM],23.8%,8.0%[46.1 µM],-3.1,/
CCN1CCc2c(sc(NC(=O)c3ccc(S(=O)(=O)N4CCOCC4)cc3)c2C(N)=O)C1,/,-8.6%,/,-4.8,6.3%
